From ChEMBL document CHEMBL4513216, “Probing the Open Global Health Chemical Diversity Library for Multistage-Active Starting Points for Next-Generation Antimalarials” (ACS Infect Dis, 2020)
Among all 69,000 compounds or so, about 8,600 (12%) showed an effect of 50% or more. The full list was thinned out, with strong results kept by preference.

Each molecule was assayed on Plasmodium berghei (assay: Screen against P. berghei liver stage (PbLuc), transformed with Luciferase, at 10uM). Details: tested at 10 uM.
Type: functional, HepG2

Row | SMILES | INHIBITION [%]
1 | CC[C@@H]1N(Cc2cc(OC)cc(OC)c2)CCC[C@]12CCC(=O)N2C | -54.1
2 | Cn1cc(N)c(-c2nnc3n2CCCC3)n1 | 42.6
3 | COc1ccc(NC(C)=O)cc1S(=O)(=O)Nc1ccon1 | 35.7
4 | COc1ccc(CC2CN(C(=O)c3coc(C)n3)CCO2)cc1 (stereo unspecified) | 9.05
5 | CN1[C@H](Cn2cccn2)C[C@@H]2CN(C(=O)Cc3cccs3)CC[C@@H]21 | 37.4
6 | O=C(COc1ccc(-n2cccn2)nn1)NC1CCCCC1 | -10.6
7 | Cc1cc(N(C)Cc2cc(C)on2)n2nc(C)c(C)c2n1 | -45.4
8 | COc1ccc(-c2csc(N)c2C#N)cc1 | 40.9
9 | Cc1nnc2n1CC(CNc1cnc3ccccc3n1)CC2 (stereo unspecified) | 60.1
10 | CCCc1nc(C(=O)NCCN2CCC(c3ccccc3C)C2)cs1 (stereo unspecified) | 85.1
11 | Cc1nnc2n1CCN(C(=O)c1ccc(Cn3cccc3)cc1)C2 | -18.52
12 | Fc1cccnc1OC[C@@]12CCO[C@@H]1CCN(CC1CCOCC1)C2 | -17.7
13 | Fc1ccccc1CN1CCCC(NC2CCOCC2)C1 (stereo unspecified) | 49.4
14 | C[C@@H](NC(=O)c1ccc(Cl)cc1)c1onc(-c2cccnc2)c1C(=O)O | -4.82
15 | O=C(NCc1cc(=O)n2c(n1)CN(CC1CCOC1)CCC2)C1CC1 (stereo unspecified) | 26.8
16 | CCn1nnc(NCc2cc(Br)cc(Br)c2OC)n1 | 61.1
17 | Cn1cc(CN2CCCCC2c2ccc(-c3cccc(Cl)c3)nc2)cn1 (stereo unspecified) | 57.3
18 | Cc1nc(C(C)(C)NC(=O)Nc2cccc(C#N)c2)no1 | -4.74
19 | CC(NCc1ccccc1Cl)c1ccc2[nH]c(=O)[nH]c2c1 (stereo unspecified) | 40.9
20 | O=C(C1CCCC1)N1CCO[C@H]2[C@H](OCC3CCOCC3)CC[C@@H]21 | -26.5
21 | Cc1nnc(SCCC(=O)N(C)Cc2ccc(F)cc2F)[nH]1 | 1.96
22 | CN(Cc1cnc(N)nc1)C(=O)c1coc(COc2ccccc2)n1 | 27.6
23 | CCc1ccc(NS(=O)(=O)c2cc3c(c(C(=O)O)c2)OCCO3)cc1 | 9.14
24 | CN1CCN(CCOc2ccc(NC(=O)c3ccncc3)cc2)CC1 | 27
25 | O=C1NC(C(=O)NCc2cccnc2Oc2ccc(F)cc2F)CO1 (stereo unspecified) | 9.52
26 | CC(O)Cc1cn(CC2CCN(c3nccc4occc34)CC2)nn1 (stereo unspecified) | 11.8

Row | SMILES | INHIBITION [%]
27 | CC(=O)c1c(F)cccc1NCC(O)C1CC1 (stereo unspecified) | 26
28 | CCOCCCNC(=O)C(NC(=O)Cc1cccs1)c1ccc(C)cc1 (stereo unspecified) | 54
29 | O=C1CCC(C(=O)Nc2ccc(=O)n(Cc3ccc(Cl)c(Cl)c3)c2)N1 (stereo unspecified) | -20.5
30 | CC(C)CN1CCS(=O)(=O)[C@@H]2CCN(S(=O)(=O)N(C)C)CC[C@@H]21 | 20.1
31 | CC(C)(C)CC(NC(=O)N1CCC(C(N)=O)CC1)C(F)(F)F (stereo unspecified) | -50.7
32 | O=C(N1CCC2(CC1)[C@H](O)C[C@@H]2O)C1(c2ccccc2F)CC1 | 25.9
33 | COc1ccc(-c2csc3c2c(N)nc(=O)n3CCN(C)C)cc1 | 50.8
34 | c1cncc(N2CCCn3nnc(CN4CCCCC4)c3C2)c1 | 70.3
35 | NCCn1cc(C(=O)NCc2ccccc2Cn2cccn2)nn1 | 29.4
36 | NC(=O)CN1CCCC1c1cncc(Oc2ccc(Cl)cc2)n1 (stereo unspecified) | 13.5
37 | CCC1=N[C@@]2(CC[C@@H]3CN(CC)C[C@@H]32)C(=O)N1C | 23.1
38 | CN(Cc1cnn(C)c1)C(=O)NC1CCC(O)CC1 (stereo unspecified) | 1.81
39 | Cn1cc(CN2CCC(F)(F)C3(CCN(c4ncc(F)cn4)C3)C2)cn1 (stereo unspecified) | 12.5
40 | CN(C)CC1CN(Cc2nc(-c3cccnc3)no2)CCO1 (stereo unspecified) | -50.5
41 | O=C(Nc1ccccc1C(=O)NCCN1CCOCC1)c1ccco1 | 38.7
42 | O=C(NCCc1cccs1)NC1CCN(c2ncccn2)CC1 | -89
43 | CC(=O)N1CCN(c2ccnc(C)n2)CC(COc2ccccc2)C1 (stereo unspecified) | 1.11
44 | Cn1ccnc1CNCC1CCCN1c1cccnn1 (stereo unspecified) | -31.5
45 | CCCc1cc(C(=O)N(C)Cc2cccc3ncccc23)n(C)n1 | 46.8
46 | Cc1cc(C(=O)NCc2ccc(N3CCCC(C(N)=O)C3)cc2)on1 (stereo unspecified) | 15.3
47 | CCN1CC(CN(C)Cc2nc(-c3ccoc3)oc2C)CC1=O (stereo unspecified) | 39.6
48 | Cc1ccc2c(n1)N(Cc1cccnc1)CCN(C(=O)C1CCC1)C2 | 32.4
49 | CCN(CC)C(=O)CCn1ncc2c(Cl)cccc21 | -4.74
50 | CCC(O)CN1CCN(C(=O)c2sccc2C2CC2)CC1 (stereo unspecified) | 19.5
51 | Cc1cnn(CC2CN(CC(=O)N(C)Cc3cccs3)CCO2)c1 (stereo unspecified) | 35.3
52 | Cc1ccsc1C(=O)Nc1cnn(CC(=O)NC2CCCC2)c1 | -4.63

Row | SMILES | INHIBITION [%]
53 | Cn1ccc(CN2CCC(CC(=O)NC3CCCC3)CC2)cc1=O | 27.2
54 | CC(=O)N1CCC(C(=O)c2cc(C)cnc2N)CC1 | 39.2
55 | CN(C)CCN(Cc1ccccn1)Cc1ccnn1C1CCCCO1 (stereo unspecified) | 18.3
56 | CN1CC(=O)N(c2cnn(C)c2)CC12CCN(Cc1cccnc1)C2 (stereo unspecified) | 39.8
57 | O=C(NCCN1CCOCC1)N(CCCO)C1CCCc2ccccc21 (stereo unspecified) | 18.3
58 | Cc1csc2c(=O)n3c(nc12)CCN(C(=O)c1ccccn1)CC3 | 35.2
59 | O=C(Cn1cnc2ccsc2c1=O)c1ccc2c(c1)OCCO2 | -73.1
60 | O=C(NCCc1nccs1)c1n[nH]c2c1CCC2 | -147
61 | Cc1c(COC(C)C)cccc1NC(=O)N1CCC(N2CCCC2)C1 (stereo unspecified) | 36.3
62 | Cc1cc(-c2ccc(C(=O)O)cc2)nc(C2CCN(C(C)C)CC2)n1 | 2.71
63 | Cc1cc(N2CCC(NCCOc3ccccc3)CC2)nc(C)n1 | 9.72
64 | O=C1CCCN1CCCC(=O)N1CCC2(CC1)[C@H](O)C[C@@H]2O | 9.56
65 | CN(C)C(=O)[C@H]1C[C@H]2OCC[C@H]2N(Cc2ccc3ccccc3n2)C1 | 25.2
66 | CN(C)CCNC(=O)c1noc2c1CN(C(=O)N(C)C)CC2 | 28.2
67 | COCC1c2nnn(CC3CC3)c2CCN1C(=O)c1ccnnc1 (stereo unspecified) | -16.2
68 | CCOC1CCCN(C(=O)CCOc2ccc(C)cc2OC)C1 (stereo unspecified) | 8.59
69 | COCC1CN(Cc2ccncc2)Cc2nn(CC3CC3)cc21 (stereo unspecified) | 29.9
70 | Cc1c(CS(C)(=O)=O)cccc1NCC1CCCCC1 | -0.514
71 | O=C(N1CCCCC1)N1CCCC(c2ncncc2-c2ccncc2)C1 (stereo unspecified) | 17.1
72 | Cc1cc(-c2cnn(CCNC(=O)c3cc[nH]n3)c2C2CC2)on1 | 18.9
73 | COc1cccc(C2=CCN(CCN3CCCC3=O)CC2)c1 | 51.7
74 | Cc1nc(-c2cnn(C)c2)nc2c1CN(C(=O)c1cccn1C)CC2 | -6.46
75 | Cc1ccc(C(=O)NCc2cc(F)ccc2N2CCCN(C)CC2)o1 | 42.1
76 | O=C(c1cc(Cl)c2c(c1)OCCCO2)N(CC1CCOC1)C1CC1 (stereo unspecified) | 30.9
77 | CC(C)NC(=O)N1CCC2(CC1)CC[C@@]1(C(=O)N(C)C)CN(C)C[C@@H]21 | 67.5
78 | NCC1CCN(c2cnn(CCCn3cccn3)c(=O)c2)CC1 | 61

Row | SMILES | INHIBITION [%]
79 | Cn1c2ccc(F)cc2c2ncn(CCCN(CCO)CCO)c(=O)c21 | 24.7
80 | NC1CCN(C2CCN(c3ccc(-c4ccco4)cc3)CC2)CC1 | 65
81 | CCSCCC(C)N(C)C(=O)c1ccc(C)o1 (stereo unspecified) | 85.2
82 | Cc1noc([C@@H]2C[C@H](NC(=O)NC(C)C)CN2C)n1 | 50.2
83 | Cc1ccc(C)c(C(O)CN(C)Cc2nnc3ccccn23)c1 (stereo unspecified) | 23.3
84 | Oc1ccccc1CN1CCC(n2cc(-c3ccc(F)cc3)nn2)CC1 | 55
85 | O=C(O)C1(Oc2ccc3c(c2)OCO3)CCN(C2CCOCC2)CC1 | 31.9
86 | O=C(NCc1ccccc1Cn1cncn1)N1CCCC1 | -33.3
87 | CC(C)CN1CCNC(=O)C12CCN(C(=O)c1ccccn1)CC2 | 50.7
88 | Cc1nccn1-c1cncc(C2CCCN2Cc2ccccc2)n1 (stereo unspecified) | 36.7
89 | COC[C@@]12CCO[C@@H]1CCN(C(=O)C1CC(F)(F)C1)C2 | 94.6
90 | CNC(=O)Cn1cc(Nc2cccc(F)c2C#N)cn1 | -0.514
91 | Cc1cc(NCCn2cccn2)n2ncnc2n1 | -38.8
92 | COc1ccc(CNCC2(COc3cccnc3)C[C@@H](O)[C@@H](O)C2)cc1 (stereo partly specified) | 25.3
93 | O=C(c1ccccc1)N1CCCn2c(CN3CCCCC3)nnc2C1 | 50.9
94 | Fc1cccnc1Oc1cc(F)c(CN2CCCC2)c(F)c1 | 9.84
95 | Cc1ccsc1CN1CCn2c(COc3cccnc3)cnc2C1C (stereo unspecified) | 65.7
96 | N#Cc1ccc(CN(CC(N)=O)Cc2cccc(F)c2)cc1 | 17.1
97 | COC1CCN(C(=O)Cc2csc(-c3ccccc3)n2)CC1 | -55.9
98 | CC(C)[C@H]1COC(=O)N1CC(=O)N(C)CCCn1cccn1 | 42.1
99 | CC(C)CS(=O)(=O)N1C[C@@H]2C[C@H](C(=O)N3CCN(C)CC3)[C@H](C1)O2 | -1.28
100 | O=C(Nc1ccccc1)N1CCc2nc(C(=O)N3CCCC3)sc2CC1 | 89.1
101 | Cc1nn(C)c2cnn(CC(=O)NCc3ccccc3F)c12 | 41.6
